Common to all, as to assay: NCI-60 one-dose screen, 48 h (100 = growth as untreated, 0 = no growth, -100 = all killed)
Settings in all cases: 10 µM unless noted

Assay [1] concerns RPMI-8226 leukemia.
For assay [2], the system named is OVCAR-8 ovarian.
In assay [3] the test system is OVCAR-5 ovarian.
For assay [4], the system named is OVCAR-4 ovarian.
The subject of assay [5] is SK-OV-3 ovarian.
For assay [6], the system named is IGROV1 ovarian.
Assay [7] has as its system OVCAR-3 ovarian.
In assay [8] the test system is HS 578T breast.
For assay [9], the system named is NCI/ADR-RES ovarian.
Assay [10] concerns T-47D breast.
Assay [11] has as its system BT-549 breast.
Assay [12] concerns MDA-MB-435 melanoma.
Assay [13] has as its system SW-620 colon.
Assay [14] relates to MCF7 breast.
Assay [15] deals with HCT-116 colon.
Assay [16] has as its system HCC-2998 colon.
For assay [17], the system named is KM12 colon.

Structures are written as SMILES. Compounds without any hit were thinned out: in the full panel of roughly 83,000, 20% have a hit.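 Compound tested at a single concentration for 48 hours in 96-well plates; a percent growth value below 10 was scored as active.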 Unmarked numbers belong to inactive results. Activity calls are given as the source filed them.

As for `C[n+]1ccc(C#N)c2ccccc21`, the growth in assay [1] is 94.6%; in assay [2], 111%; in assay [3], 103%; in assay [4], 64.7%; in assay [5] it was 98.2%; in assay [6], 70.5%. For the same compound, the growth in assay [7] is 4.02% (active); in assay [8], 108%; in [9], 101%; in assay [10], 88.8%; in assay [11], 102%; in [12] it was 95.8%. In addition, the growth in assay [13] was 90.6%; in assay [14], 87.5%; in assay [15] it was 80%; in assay [16] it was 114%; in [17] it was 100%.

On to `CCN(CC)CCCNCCCNc1cc(OC)cc2cccnc12`, for which the growth in [1] is 81.3%; in assay [2], 88.8%; in [3], 94.5%; in assay [4] it was -62.3% (active); in assay [5] it was 111%; in assay [6], 73.9%. The growth was 32.8% in assay [7]; 94.9% in assay [8]; 93.2% in assay [9]; 64.7% in assay [10]; 100% in [11]; 103% in assay [12]. In addition, the growth in [13] was 38.7%; in assay [14], -46.8% (active); in assay [15], 86.5%; in [16], 83.7%; in [17], 78.8%.

Regarding `O=Cc1c[nH]c2ccc(NC(=O)OCc3ccccc3)cc12`, the growth was 93% in assay [1]; 103% in assay [2]; 97.5% in [3]; 104% in [4]; 97.6% in assay [5]; 32.4% in assay [6]. The growth is 123% in assay [7]; 252% in [8]; 96.3% in assay [9]; 84.2% in [10]; 21.4% in [11]; 115% in assay [12]. For the same compound, the growth is 121% in assay [13]; 100% in assay [14]; 98.9% in assay [15]; 96.2% in assay [16]; 123% in assay [17].

Take `O=C(C(=O)N1CCCCC1)c1ccc(OC2OC(CO)C(O)C(O)C2O)cc1` (stereo not drawn): the growth is 103% in assay [1]; 95.9% in assay [2]; 113% in assay [3]; 108% in assay [4]; 105% in assay [5]; 86.7% in [6]. Besides, the growth is 107% in assay [7]; 110% in assay [8]; 103% in assay [9]; 99.6% in assay [10]; 116% in [11]; 107% in assay [12]. Moreover, the growth was 109% in assay [13]; 94.3% in assay [14]; 109% in [15]; 108% in [16]; 115% in assay [17].

`COc1cc(-c2cc(C(=O)Nc3nc4ccccc4s3)nc3cc(-c4ccccc4)nn23)cc(OC)c1OC`: the growth was 73.7% in assay [1]; 60.2% in [2]; 106% in [3]; 82.5% in assay [4]; 97.7% in assay [5]; 99.7% in assay [6]. In addition, the growth in [7] was 48.1%; in [8], 62.1%; in assay [9], 73.3%; in [10], 83.7%; in assay [11], 59.6%; in assay [12], 31%. Further, the growth in [13] was 55.7%; in assay [14], 72.9%; in assay [15] it was 57.8%; in assay [16], 85.6%; in assay [17] it was 45.3%.

Regarding `CC(C)C(=O)Cc1cnccn1`, the growth in assay [1] was 109%; in [2] it was 102%; in [3], 108%; in assay [4] it was 117%; in [5], 116%; in assay [6], 106%. The growth in assay [7] was 111%; in [8] it was 96.4%; in assay [9], 101%; in [10] it was 109%; in assay [11], 110%; in [12], 101%. In addition, the growth is 102% in [13]; 103% in assay [14]; 109% in [15]; 104% in assay [16]; 112% in assay [17].

With `Clc1cccc(Cc2cn3cc(-c4ccccc4)nc3s2)c1`, the growth in [1] was 41.3%; in [2], 53.4%; in assay [3], 34.1%; in [4] it was 46.8%; in assay [5] it was 93.8%; in [6], 64.8%. Moreover, the growth in [7] is 73.6%; in assay [8] it was 76.8%; in assay [9], 60.2%; in assay [10] it was 11.5%; in assay [11], 77.5%; in [12], 33.1%. For the same compound, the growth in assay [13] is 30.2%; in assay [14] it was 21.1%; in assay [15], 42.6%; in assay [16], 17.7%; in assay [17] it was 12.1%.

With `CC(=O)Oc1ccc(C2OC(c3ccc4ccccc4c3OC(C)=O)=NN2C(C)=O)c(OC(C)=O)c1` (stereo not drawn), the growth in [1] was 21.2%; in [2], 8.13% (active); in [3] it was 63.2%; in [4] it was 32.2%; in [5], 27.6%; in [6], 20.3%. The growth is 18.7% in [7]; 59.7% in assay [8]; 11.1% in assay [9]; 25% in assay [10]; 31% in assay [11]; 33.6% in assay [12]. In addition, the growth in assay [13] is 32%; in assay [14], 15.6%; in assay [15], 20.6%; in assay [16] it was 29.9%; in [17], 19.7%.

On to `C[C@]12CC[C@@H]3c4ccc(O)c([N+](=O)[O-])c4CC[C@H]3[C@@H]1CC[C@@H]2NS(=O)(=O)c1cccc(Br)c1`, for which the growth in [1] is 10.7%; in [2] it was 40%; in assay [3] it was 88.2%; in assay [4], 40.4%; in assay [5], 80.3%; in assay [6], 34.8%. The growth in assay [7] was 28.5%; in assay [8], 62.5%; in [9], 26.8%; in assay [10], 24.6%; in [11] it was 29.3%; in assay [12], 10.7%. In addition, the growth in assay [13] was 44.5%; in assay [14], 14.6%; in assay [15], 21.8%; in assay [16], 51.2%; in [17] it was 17.4%.

The values above are taken from PubChem BioAssay (NCI).
